PubChem BioAssay AID1347072 (National Center for Advancing Translational Sciences (NCATS), 2019)
Fewer than 10 of roughly 44,000 compounds were called active. Not shown: some 2% with an inconclusive outcome. Calls follow the shape of the dose curve; as a rule, active = well fitted curve in the direction sought with a large enough effect; inconclusive = small, poorly fitted or top-dose-only effect, or another doubt; inactive = no such curve, though single readings can be large or run the other way. Not all results are given here.

Target: Galactokinase (Homo sapiens) (UniProt P51570)
Sequence (P51570 whole entry, looked up): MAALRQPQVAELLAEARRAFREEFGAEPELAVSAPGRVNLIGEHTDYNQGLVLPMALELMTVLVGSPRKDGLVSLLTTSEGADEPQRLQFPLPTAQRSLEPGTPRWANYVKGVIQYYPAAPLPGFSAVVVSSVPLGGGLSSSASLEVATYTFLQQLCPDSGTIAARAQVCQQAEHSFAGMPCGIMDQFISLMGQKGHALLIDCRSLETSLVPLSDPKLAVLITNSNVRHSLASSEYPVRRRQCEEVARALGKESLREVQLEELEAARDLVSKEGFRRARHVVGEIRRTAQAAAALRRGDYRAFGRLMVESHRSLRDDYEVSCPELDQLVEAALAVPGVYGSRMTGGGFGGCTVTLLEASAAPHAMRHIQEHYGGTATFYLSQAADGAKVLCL
Assay: qHTS Assay for Inhibitors of Human Galactokinase (GALK): NCGC Sytravon Library Screen
Conditions: recombinant GALK, Kinase-Glo ATP luminescence, 1 h; series mostly up to 57.5 µM
Source text: Inherited deficiency of galactose-1-phosphate uridyltransferase (GALT) can result in a potentially lethal disorder called Classic Galactosemia (OMIM 230400). Several lines of evidence indicate that an elevated level of galactose-1-phosphate (gal-1-p), the product of galactokinase (GALK), is a major, if not sole, pathogenic mechanism in patients with classic galactosemia. Therefore, finding inhibitors of GALK is a potential novel therapy for this inherent metabolic disease and is the long term goal of this project. This screen is run against the NCGC Sytravon compound library collection. GALK (provided by Kent Lai) was assayed using ATP and D-(+)-Galactose (Sigma-Aldrich cat# G0750) as substrates. Promega Kinase-Glo Plus technology was used to detect kinase activity. Reactions with and without GALK were used as negative and positive controls together with Protein Tyrosine Phosphatase CD45 inhibitor (EMD Bioscience cat# 540215) which is shown to inhibit GALK activity. Decrease in activity corresponds to inhibition of the enzyme is the desired outcome for this assay. NIH Molecular Libraries Probe Production Network [MLPCN] NIH Chemical Genomics Center [NCGC] Grant: R03 MH085689-01 PI Name: Kent Lai Ph.D., University of Utah
NCGC Assay Protocol Summary: Three uL/well of ATP-buffer solution (35 uM ATP, 20mM HEPES pH8.0, 5 mM MgCl2, 60 mM NaCl, 1 mM DTT, 0.01% BSA final concentration) was dispensed into 1536-well, assay plates (Greiner, solid white medium-binding plates) with Aurora Discovery BioRAPTR Flying Reagent Dispenser (FRD; Beckton-Dickenson). Compound solution (23 nL) was transferred to the assay plate using the Kalypsys 1536-pin tool. One uL/well GALK-galactose solution (5 nM GALK, 100 uM galactose, 20 mM HEPES pH8.0, 5 mM MgCl2, 60 mM NaCl, 1 mM DTT, 0.01% BSA final concentration) was then added using the FRD yielding a total kinase reaction volume of 4 uL/ well. After 1 hour of room temperature incubation, 4 uL Kinase-Glo Plus reagent was added for a final assay volume of 8 uL/ well. Luminescence was detected with the ViewLux plate reader (Perkin Elmer, Waltham, MA) after 10 min incubation using a 1 sec exposure time and 2x binning.

outcome, inactive:
O=S(=O)(NCC(c1ccco1)N1CCOCC1)c1cc(F)ccc1F (configuration not stated), COc1ccc(-c2nc(C)c(CCNC(=O)c3ccc(C(F)(F)F)cc3)s2)cc1OC, CCOC(=O)c1cccc(NC(=O)C(Cc2ccccc2)NS(=O)(=O)c2cccc3nsnc23)c1 (configuration not stated), Cc1ccccc1Nc1nn2c(=O)c3ccc(C(=O)NCCc4ccc(Cl)cc4)cc3nc2s1, CCOc1ccc(C(=O)N2CCN(CCc3ccccn3)CC2)cc1, COc1ccccc1CNCc1ccc(C(=O)O)s1, COc1ccccc1CNC(=O)c1ccccc1NC(=O)c1nsc2ccccc12, Cc1sc2ncn(CC(=O)N3CCN(c4ccc(F)cc4)CC3)c(=O)c2c1S(=O)(=O)N1CCN(c2ncccn2)CC1, COc1ccc(OC)c(NC(=O)/C=C/c2ccc(C)o2)c1, Cc1ccc(CNC(=O)CCC(=O)N2Cc3ccccc3Oc3ncccc32)cc1, Cc1nn(CC(=O)NCCc2ccccc2)c(=O)c2c1sc1ccccc12, COc1ccc(OC)c(NC(=O)CN2CCCN(Cc3cc(C)ccc3C)S2(=O)=O)c1, O=C(NCCCN1CCN(c2cccc(Cl)c2)CC1)c1nnc(Cc2ccc(F)cc2Cl)o1, CC1=C(c2ccc(C)c(C)c2)S(=O)(=O)NC1=NCc1ccccc1Cl, COc1ccc(S(=O)(=O)NCCc2cc3ccc(C)c(C)c3[nH]c2=O)cc1, CCc1cccc(C)c1Nc1c(-c2ccc(N(C)C)cc2)nc2ncccn12, COc1ccc(NC(=O)Cn2c(=O)n(Cc3ccc(C(=O)NCc4ccccc4Cl)cc3)c(=O)c3ccccc32)cc1, CCC(=O)Nc1ccc2nc(SCC(=O)N3CCc4ccccc43)sc2c1, Cc1ccc(-n2c3nc(=O)[nH]c(=O)c-3cc3c(Cl)cccc32)cc1, Cc1ccc(SCC(=O)Nc2ccc3oc(-c4ccccc4C)nc3c2)cc1, COc1ccc(NC(=O)CSc2nc3ccccc3n2CC(=O)N2CCCCC2C)cc1 (configuration not stated), CCOc1ccc(CCNC(=O)CSc2cc(=O)n(C)c3ccc(Cl)cc23)cc1OCC, O=C(Cn1c(=O)n(Cc2ccccc2)c(=O)c2sc3ccccc3c21)Nc1ccccc1F, Cc1cccc2c(=O)cc(CSc3ccccc3NC(=O)C(C)C)[nH]c12, COc1cc(OC)c(OC)cc1/C=C/c1nc2cc3ccccc3cc2c(=O)n1-c1ccc(F)c(Cl)c1, Cc1ccc(C(=O)Nc2nc(-c3ccccc3)ns2)cc1, Cc1ccc(C)c(Cn2c(=O)n(CCC(=O)NCc3ccc4c(c3)OCO4)c(=O)c3sccc32)c1, Cc1ccc(CNS(=O)(=O)c2ccc(C(=O)N(C)C)s2)cc1, O=C(NCc1ccc2c(c1)CCN2C(=O)c1ccccc1)Nc1cc(F)ccc1F, CN(C(=O)CSc1nc2ccccc2n1Cc1ccccc1C#N)c1ccccc1, CCCn1c2ccccc2c2cnn(CC(=O)NCC3CCN(Cc4ccc(C)cc4)CC3)c(=O)c21, COc1ccc(-c2noc(CSc3nnc(-c4ccccc4)n3-c3ccc(F)cc3)n2)c(OC)c1, Cc1nnc(NC(=O)CSc2nc3c([nH]c4ccccc43)c(=O)n2-c2cccc(Cl)c2)s1, CCOc1ccc(CCNC(=O)c2cc3c(=O)n(C)c4ccccc4c3n2C)cc1, O=C(CSc1nc2c(c(=O)[nH]1)CN(Cc1ccc(F)cc1)CC2)Nc1ccccc1Cl, O=C(Cc1ccc(Cl)cc1)NCC(c1cccs1)S(=O)(=O)c1ccc(Cl)cc1 (configuration not stated), O=C(Nc1ccc(Br)cc1)c1ccc(Br)c(S(=O)(=O)NCc2ccccc2)c1, Cc1ccc(-c2cn3c(n2)sc2cc(C(=O)NCc4cccs4)ccc23)c(C)c1, CCc1ccccc1NC(=O)c1ccc(F)c(S(=O)(=O)NC2CCCCCC2)c1, CCc1cccc(NC(=O)CSc2nccn2C)c1, COc1ccc(CCNc2ncnc3c2cnn3-c2ccc(C)cc2)cc1, Cc1cccc(-c2nc(SCc3ccc(Br)cc3)n3[nH]c(=O)cc3n2)c1, CC(CCCc1ccccc1)NC(=O)c1nn(-c2ccc(Cl)cc2)nc1CO (configuration not stated), COc1ccc(CNc2nc(-c3ccc(Cl)cc3)cc(C(F)(F)F)n2)cc1, CCn1cc(CCC(=O)NCc2ccc(F)cc2)c2ccccc21, CCN(c1ccc(Cl)cc1)S(=O)(=O)c1nnc(NC(=O)c2ccco2)s1, CCc1nn(CC(=O)Nc2cccc(C)c2C)c(=O)c2cc3sccc3n12, Cc1c(Cl)cccc1NC(=O)C1CCCN(C(=O)c2cnn(-c3ccccc3)c2-n2cccc2)C1 (configuration not stated), CCc1ccccc1OCCSc1nc(-c2cccs2)nc2cc(=O)[nH]n12, COc1ccc2cc(-c3nc(Cl)c4c5c(sc4n3)CC(C)CC5)c(=O)oc2c1 (configuration not stated), Cc1ccc2cccc(NC(=O)C(C)Oc3ccc(C)c(C)c3)c2n1 (configuration not stated), CCCCc1nn2c(=O)cc(COC(=O)c3ccccc3NC(=O)C(C)(C)C)nc2s1, O=C(CSc1nc(=O)[nH]c2c1CCCC2)Nc1cc(C(F)(F)F)ccc1Cl, CC(NC(=O)c1cc2c(=O)n3ccccc3nc2n(C(C)C)c1=N)c1ccccc1 (configuration not stated), COc1ccccc1CNS(=O)(=O)c1cc(Br)cc2c1N(C(C)=O)C(C)C2 (configuration not stated), Cn1c(=O)cc(OCC(=O)N2CCN(c3ccccc3F)CC2)c2ccccc21, COc1ccc(CNC(=O)CCc2c(C)nn(-c3ccc(N4CCCC4)nn3)c2C)cc1, O=S(=O)(NCCS(=O)(=O)N1CCN(c2ccccc2)CC1)c1ccc(Cl)cc1, CCCN1CCN(CCCNC(=O)c2ccc3nc(Cc4ccccc4)oc3c2)CC1, CCN(Cc1ccccc1)C(=O)c1cn(-c2cccc(OC)c2)c(=O)c2ccccc12, COc1ccc(NS(=O)(=O)c2cc3c4c(c2)CC(=O)N4CCC3)cc1Cl, CC(=O)N1CCCc2ccc(NS(=O)(=O)c3ccc(F)cc3F)cc21
